# From PubChem BioAssay
# Where “and” joins values, the source holds several entries; their conditions need not be identical. Identical values can stand only once. Calls of active or inactive are those of the source. Cut-off read from the data, not from the text of the source, unless noted: active = inhibition above about 80%; inactive = the rest.
# What was measured:
# [1] = LFS_MB_1R medulloblastoma cell growth inhibition, synergistic combos for chromothripsis tumors, cisplatin or BGB combos (AID 1671452); details: LFS_MB_1R medulloblastoma cells, measured here: combination with cisplatin, stronger effect = higher value;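 note: cells exposed for 96 hours before readout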
# [2] = HTB85 osteosarcoma cell growth inhibition, synergistic combos for chromothripsis tumors, BGB or cisplatin IC20 combos (AID 1671453); details: HTB85 osteosarcoma cells, drug combinations, stronger effect = higher value;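 note: cells exposed for 96 hours before readout; 0% = vehicle DMSO and 100% = high DMSO killing control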
# [3] = CRL2098 osteosarcoma cell growth inhibition, synergistic combos for chromothripsis tumors, BGB or cisplatin IC20 combos (AID 1671454); details: CRL2098 osteosarcoma cells, drug combinations, stronger effect = higher value;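 note: cells exposed for 96 h before readout; 0% = vehicle DMSO and 100% = killing by high DMSO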
# [4] = HD-MB03 medulloblastoma cell growth inhibition, synergistic combos for chromothripsis tumors, BGB or cisplatin IC20 combos (AID 1671455; in the data active = inhibition above about 83%;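 note: 0% = vehicle DMSO and 100% = high DMSO as cytotoxic control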); details: HD-MB03 medulloblastoma cells, stronger effect = higher value
# [5] = UWB1.289 ovarian carcinoma cell growth inhibition, synergistic combos for chromothripsis tumors, BGB or cisplatin combos (AID 1671456); details: UWB1.289 ovarian carcinoma cells, stronger effect = higher value;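 note: cells exposed to compound for four days; 0% = vehicle DMSO and 100% = killing by high DMSO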
# [6] = LFS_MB_2R medulloblastoma cell growth inhibition, synergistic combos for chromothripsis tumors, cisplatin combos (AID 1671457); details: LFS_MB_2R medulloblastoma cells, stronger effect = higher value;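 note: cells exposed to compound for four days before readout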
# [7] = MDA-MB-436 breast carcinoma cell growth inhibition, synergistic combos for chromothripsis tumors, BGB or cisplatin combos (AID 1671458; call rule not given here;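 note: cells exposed for 96 hours; 0% = vehicle DMSO and 100% = killing by high DMSO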); details: MDA-MB-436 breast carcinoma growth inhibition, drug combinations, stronger effect = higher value
# [8] = UWB1.289_BRCA1 ovarian cancer growth, cell-based, BGB or cisplatin combinations (AID 1671459); details: UWB1.289 BRCA1 ovarian carcinoma, drug combinations, stronger effect = higher value
# [9] = human astrocyte viability loss, single and combined drugs, cytotoxicity control for chromothriptic childhood tumor combination screen, cell-based, BGB or cisplatin IC20 combos (AID 1671460); details: Human astrocytes, drug combinations, stronger effect = higher value;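 note: cells exposed to compounds for 96 hours before viability readout; 0% = vehicle and 100% = killing control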
# [10] = growth inhibition of BT084 medulloblastoma cells, cell-based, ICGC_MB145, cisplatin and BGB IC40 combos (AID 1671461); details: drug combinations, stronger effect = higher value;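 note: cells exposed to drugs for 96 hours; 0% = vehicle DMSO and 100% = high DMSO full killing control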
# [11] = growth inhibition of RCMB18 medulloblastoma cells, cell-based, cisplatin and BGB IC40 combos (AID 1671462); details: stronger effect = higher value;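 note: cells exposed to compound for four days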
# [12] = growth inhibition of CRL1545 osteosarcoma cells, cell-based, cisplatin and BGB IC20 combos (AID 1671464); details: stronger effect = higher value;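 note: cells exposed to compound for 96 hours before readout; 0% = vehicle DMSO and 100% = high DMSO killing control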
# [13] = liver-stage malaria parasite growth inhibition, primary screen, cell-based, HepG2, luciferase luminescence, HepG2 viability (AID 624349; in the data active = parasite load remaining mostly below about 12%, no sharp cut-off; inactive = mostly above about 10%;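 note: 100% = mean of DMSO negative control wells on the same plate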); details: P. berghei liver stage in HepG2, luciferase luminescence, concentration not given here; parasite load remaining: stronger effect = lower value; viability: measured here: HepG2 viability without parasites
# [14] = sensitizers of A549 cells to miR-34 induction, primary screen, imaging, A549 dox-inducible miR-34, nuclei and caspase counts (AID 1347080;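 active = compounds whose cell count with miR-34 switched on is under 0.7 times the count with it off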); details: A549 miR-34 inducible, Hoechst nuclei count, 48 h
# [15] = survival rescue of mitochondrial mutant cells in low glucose, primary screen, MELAS cybrids, Rieske KO mouse fibroblasts, CellTiter-Glo (AID 1508586;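 active = mean z-score across replicates of 1.96 or higher in either the MELAS or the Rieske mutant cell line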;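 note: z relative to plate mean and SD of compound and empty wells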)
# [16] = molecular target: NAD(+) hydrolase SARM1 (Homo sapiens) (UniProt Q6SZW1); assay: SARM1 TIR NADase inhibitors, cell lysate, NAD-Glo luminescence (AID 1508614;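 active = compound whose remaining NAD level is above about 45 nM, limit read from the data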;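 note: higher remaining NAD means stronger inhibition of SARM1 NADase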); details: SAM-TIR HEK293T lysate NADase, at 1 µM, stronger effect = higher value
# [17] = measured here: combination with cisplatin, at 0.5 µM
# [18] = stronger effect = lower value, cell number ratio, induced over uninduced
# [19] = measured here: relative caspase fold change +Dox/-Dox
# [20] = measured here: total cells with miR-34 induction, stronger effect = lower value
# [21] = measured here: total cells without miR-34 induction
# [22] = MELAS cybrid survival, CellTiter-Glo 48 h, stronger effect = higher value
# [23] = Rieske KO mouse fibroblast survival, CellTiter-Glo 72 h
# NAD(+) hydrolase SARM1 (Homo sapiens), sequence (Q6SZW1 whole entry, looked up): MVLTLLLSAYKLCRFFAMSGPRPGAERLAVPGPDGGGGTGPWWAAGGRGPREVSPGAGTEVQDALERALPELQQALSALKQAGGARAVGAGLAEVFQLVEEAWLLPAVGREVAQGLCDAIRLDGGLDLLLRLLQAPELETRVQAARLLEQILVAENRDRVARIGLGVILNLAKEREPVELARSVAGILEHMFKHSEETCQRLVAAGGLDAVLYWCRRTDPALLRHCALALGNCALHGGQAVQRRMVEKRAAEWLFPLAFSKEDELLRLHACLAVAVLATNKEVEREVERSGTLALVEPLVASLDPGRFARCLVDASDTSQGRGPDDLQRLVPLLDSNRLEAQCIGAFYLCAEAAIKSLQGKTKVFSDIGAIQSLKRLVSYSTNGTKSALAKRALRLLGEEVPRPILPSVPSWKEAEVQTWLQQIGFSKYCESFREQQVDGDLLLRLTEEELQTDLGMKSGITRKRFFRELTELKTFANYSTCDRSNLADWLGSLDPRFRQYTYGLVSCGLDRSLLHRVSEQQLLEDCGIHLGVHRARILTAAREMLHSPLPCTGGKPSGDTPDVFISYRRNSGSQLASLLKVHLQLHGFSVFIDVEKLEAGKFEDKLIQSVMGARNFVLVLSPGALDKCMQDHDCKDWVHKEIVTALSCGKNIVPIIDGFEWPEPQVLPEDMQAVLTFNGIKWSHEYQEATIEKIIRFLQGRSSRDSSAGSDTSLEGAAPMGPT
smiles,measurement,setting,value
O=C(NCC1(c2nc(-c3ccccc3)cs2)CCOCC1)c1cccc(-c2noc(C(F)(F)F)n2)c1,inhibition,[1]; at 0.5 µM,-76.1% and -10.4%
same,inhibition,[1]; at 5 µM,-10.4% and -0.263%
same,inhibition,[2]; at 0.5 µM,-28.5% (inactive) and 1.8% (inactive)
same,inhibition,"[2]; measured here: with BGB IC20, at 0.5 µM",-38.8% and -0.919%
same,inhibition,"[2]; measured here: with BGB IC20, at 5 µM",-58.5% and 4.11%
same,inhibition,"[2]; measured here: with cisplatin IC20, at 0.5 µM",-26.7% and 6.6%
same,inhibition,"[2]; measured here: with cisplatin IC20, at 5 µM",-31.5% and 8.1%
same,inhibition,"[2]; single agent, at 5 µM",-23.9% and 9.32%
same,inhibition,[3]; at 0.5 µM,-56.1% (inactive) and -1.16% (inactive)
same,inhibition,"[3]; measured here: combination with BGB at IC20, at 0.5 µM",-61.3% and -10.8%
same,inhibition,"[3]; measured here: combination with cisplatin at IC20, at 0.5 µM",-66.8% and 10.9%
same,inhibition,[4]; at 0.5 µM,-15.6% (inactive) and 10.1% (inactive)
same,inhibition,"[4]; measured here: combo with BGB at IC20, at 0.5 µM",-9.59% and 1.06%
same,inhibition,"[4]; measured here: combo with cisplatin at IC20, at 0.5 µM",-27.9% and 14.3%
same,inhibition,[5]; at 0.5 µM,-12.3% (inactive) and 13.4% (inactive)
same,inhibition,"[5]; measured here: inhibition with BGB combination, at 0.05 µM",-8.63% and 3.2%
same,inhibition,"[5]; measured here: inhibition with cisplatin combination, at 0.05 µM",0.295% and 28.5%
same,inhibition,[6]; at 0.5 µM,0.9% (inactive) and 4.52% (inactive)
same,inhibition,[6]; [17],0.458% and 8.71%
same,inhibition,"[6]; measured here: combination with cisplatin, at 5 µM",-55.5% and 22.9%
same,inhibition,[7]; at 0.5 µM,-6.26% (inactive) and 2.54% (inactive)
same,inhibition,"[7]; measured here: BGB combination, at 0.5 µM",-4.1% and 0.779%
same,inhibition,"[7]; measured here: BGB combination, at 5 µM",-10.4% and -5.25%
same,inhibition,"[7]; measured here: cisplatin combination, at 0.5 µM",-10.7% and 8.48%
same,inhibition,"[7]; measured here: cisplatin combination, at 5 µM",-13.8% and 11%
same,inhibition,"[8]; BGB combination, concentration series, at 5 µM",-15.2% and 14.2%
same,inhibition,[8]; at 0.5 µM,-10.2% (inactive) and 7.86% (inactive)
same,inhibition,"[8]; cisplatin combination, concentration series, at 5 µM",8.95% and 1.52%
same,inhibition,[9]; at 0.5 µM,-27.1% (inactive) and -7.2% (inactive)
same,inhibition,"[9]; measured here: combo with BGB IC20, at 0.5 µM",-8.11% and -1.8%
same,inhibition,"[9]; measured here: combo with cisplatin IC20, at 0.5 µM",-58.3% and -12.6%
same,inhibition,[10]; at 0.5 µM,-4.68% (inactive) and 10.6% (inactive)
same,inhibition,"[10]; cisplatin combination, at 0.5 µM",-2.52% and 12.6%
same,inhibition,"[10]; cisplatin combination, at 5 µM",12.8% and 27.4%
same,inhibition,"[10]; measured here: BGB IC40 combination 0.05 uM, at 0.05 µM",16% and -10.3%
same,inhibition,"[10]; single agent, at 5 µM",15.3% and 24.7%
same,inhibition,[11]; at 0.5 µM,-34.6% (inactive) and 5.45% (inactive)
same,inhibition,"[11]; cisplatin combo, at 5 µM",-80.8% and -19.2%
same,inhibition,"[11]; measured here: BGB IC40 combination, at 0.05 µM",-21% and 1.81%
same,inhibition,[11]; [17],-74.6% and 3.89%
same,inhibition,"[11]; single agent, at 5 µM",14.7% and 26.4%
same,inhibition,[12]; at 0.5 µM,-45.6% (inactive) and -15.7% (inactive)
same,inhibition,"[12]; measured here: with BGB IC20 combination, at 0.5 µM",-23% and -21.2%
same,inhibition,"[12]; measured here: with cisplatin IC20 combination, at 0.5 µM",-60.5% and -14.7%
same,inhibition,"[12]; single agent, at 0.05 µM",-48% and 14.2%
same,inhibition,"[12]; single agent, at 5 µM",36.5% and 43.7%
CC1(C)S[C@@H]2[C@H](NC(=O)[C@H](NC(=O)N3CCNC3=O)c3ccccc3)C(=O)N2[C@H]1C(=O)O,parasite load remaining,[13],109% (inactive)
same,viability,[13],98.7%
same,fold change,[14]; [18],0.917 (inactive)
same,fold change,[14]; [19],1.11
same,cell count,[14]; [20],9220
same,cell count,[14]; [21],10100
same,z-score,[15]; [22],0.409 (inactive)
same,z-score,[15]; [23],-0.381
same,remaining NAD,[16],10 nM (inactive)
NCc1ccccc1CC(=O)N[C@@H]1C(=O)N2C(C(=O)O)=C(CSc3nnnn3CC(=O)O)CS[C@H]12,parasite load remaining,[13],167% (inactive) and 62% (inactive)
same,viability,[13],121% and 87.5%
same,fold change,[14]; [18],0.949 (inactive)
same,fold change,[14]; [19],1.15
same,cell count,[14]; [20],8230
same,cell count,[14]; [21],8670
same,z-score,[15]; [22],0.404 (inactive)
same,z-score,[15]; [23],-0.0556
same,remaining NAD,[16],10 nM (inactive)
CC(C)(O/N=C(\C(=O)N[C@@H]1C(=O)N2C(C(=O)[O-])=C(C[n+]3ccccc3)CS[C@H]12)c1csc(N)n1)C(=O)O,parasite load remaining,[13],53.2% (inactive) and 19.3% (inactive)
same,viability,[13],114% and 70%
same,fold change,[14]; [18],0.844 (inactive) and 0.909 (inactive)
same,fold change,[14]; [19],1.51 and 1.02
same,cell count,[14]; [20],8430 and 9490
same,cell count,[14]; [21],9990 and 10400
same,z-score,[15]; [22],-0.0556 (inactive) and 0.494 (inactive)
same,z-score,[15]; [23],-0.289 and -0.00761
same,remaining NAD,[16],10 nM (inactive)
NC(=O)c1c(NC(=O)C2CC2)sc2c1CCCC2,fold change,[14]; [18],0.825 (inactive)
same,fold change,[14]; [19],0.622
same,cell count,[14]; [20],7330
same,cell count,[14]; [21],8890
same,z-score,[15]; [22],-0.327 (inactive)
same,z-score,[15]; [23],0.409
